SF-1 inh: inhibitors of human SF-1, primary screen, cell-based, CHO-K1, Gal4-SF-1 LBD, luciferase luminescence; Steroidogenic factor 1 (Homo sapiens), Q13285; hit rate 0.55% among 65,000; inhibition, % at 10 µM; AID 525, 2006; CHO-K1 Gal4-SF-1 LBD luciferase reporter;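 active means inhibition above the mean inhibition of all tested compounds plus 3 SD, cut at about 48% in these data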;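 further: 0% = SF-1 transfected cells with DMSO and 100% = mock-transfected cells lacking SF-1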
Target sequence (Q13285 whole entry, looked up, the tested form may be a part): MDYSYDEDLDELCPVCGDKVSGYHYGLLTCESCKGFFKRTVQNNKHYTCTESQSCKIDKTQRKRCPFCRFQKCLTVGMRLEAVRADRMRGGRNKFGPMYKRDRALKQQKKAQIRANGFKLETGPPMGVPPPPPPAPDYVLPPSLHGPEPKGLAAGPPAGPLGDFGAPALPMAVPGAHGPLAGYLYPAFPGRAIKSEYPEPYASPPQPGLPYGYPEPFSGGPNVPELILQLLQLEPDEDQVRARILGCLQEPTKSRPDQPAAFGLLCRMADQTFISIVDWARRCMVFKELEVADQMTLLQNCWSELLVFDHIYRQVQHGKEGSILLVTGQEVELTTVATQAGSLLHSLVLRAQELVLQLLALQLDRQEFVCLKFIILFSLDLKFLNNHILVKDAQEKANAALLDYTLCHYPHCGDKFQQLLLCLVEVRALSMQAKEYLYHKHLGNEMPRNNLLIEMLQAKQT
Starred values were filed as active, the others as inactive. This excerpt belongs to a sample that is enriched for hits.

SMILES | SF-1 inh
Oc1c(/C=N/c2ncn[nH]2)ccc2ccccc12 | 7
c1coc(CNc2nc3sc4c(c3c3ncnn23)CCCC4)c1 | -7
CN(CC(=O)N1CCc2ccccc21)S(=O)(=O)c1cccc2cccnc12 | 15
O=C(CCSc1ccccc1)N1CCOCC1 | -52
Cc1cccc(-n2ncc3c(N4CCC(C)CC4)ncnc32)c1 | -70
Cc1ccc(-n2ncc3c(N4CCCC4)ncnc32)c(C)c1 | -66
Nc1nc(CSc2ccccn2)nc(Nc2ccccc2)n1 | -58
O=C(Nc1nc(-c2ccc(Cl)s2)cs1)c1ccncc1 | 63*
CCOc1ccc(OCc2cccc(C(=O)O)c2)cc1 | 95*
CCC(OC(=O)c1ccco1)C(=O)NCc1ccco1 (centres undefined) | 13
CN(C)c1ccc(N/C=C/C(=O)c2ccccc2)cc1 | 66*
CN(CCc1ccccn1)C(=O)CN(C)S(=O)(=O)c1ccc2c(c1)c(=O)n(C)c(=O)n2C | 4
c1csc(CCNc2ncnc3sc4c(c23)CCC4)c1 | 76*
COc1cc2c(cc1NC(=O)CSCC(=O)O)oc1ccccc12 | 4
CC(C)Cn1c(N)c(C(=O)CSc2ccc3c(c2)OCCO3)c(=O)n(C)c1=O | 69*
Cc1cc2c(cc1C)NC(c1c(C)n(C)n(-c3ccccc3)c1=O)C1=C(CC(C)(C)CC1=O)N2 (centres undefined) | -62
COC(=O)c1sccc1NC(=O)CN1CCN(c2ccc(F)cc2)CC1 | -9
CCn1c(SCC(=O)NCCOc2ccccc2)nc2ccccc2c1=O | 7
Cc1cccc(OCC(O)CN2CCN(C3CCCCC3)CC2)c1 (centres undefined) | -36
Cc1ccc(S(=O)(=O)N(CCO)c2cc3c(s2)CCCC3)cc1 | 30
CCC(C)(C)n1nnnc1C(c1cccc(C#N)c1)N1CCN(c2cccc(C)c2C)CC1 (centres undefined) | 8
CCCCNC1C(CC)C(CCC)C(C#N)(C#N)C1(C#N)C#N (centres undefined) | 22
CC1Cc2ccccc2N1C(=O)CCNS(=O)(=O)c1cccc2nsnc12 (centres undefined) | 7
COc1ccccc1OCC(=O)Nc1ccc(S(=O)(=O)Nc2nc(C)cc(C)n2)cc1 | 3
CCN(CC)c1ccc2cc(-c3nnc(-c4ccncc4)o3)c(=O)oc2c1 | -73
SMILES | SF-1 inh
CC(=O)CC1(O)C(=O)N(CN2CCN(c3ccccc3)CC2)c2ccccc21 (centres undefined) | 0
COc1ccc(CCNC(=O)CN2CCCc3ccccc32)cc1OC | -17
Cc1occc1C(=O)N1CCN(c2ccc(Cl)c(Cl)c2)CC1 | 56*
O=C(NCc1ccccn1)C1CC(=O)N(C2CCCC2)C1 (centres undefined) | -8
CSc1nc(=NC(C)=O)ss1 | 18
O=C(c1ccc2c(c1)OCO2)N1CCN(c2ccc(F)cc2)CC1 | -7
Cc1cccc(NC(=O)c2oc3c(c2C)C(=O)CC(C)(C)C3)n1 | -10
N#Cc1nc(-c2ccc(F)cc2)oc1N1CCCC1 | -8
Cc1ccc(-c2cnc(NC(=O)CCC(=O)N3CCCCC3)n2C)cc1 | 65*
CCOC(=O)C1CCN(S(=O)(=O)c2c(C)[nH]c(=O)[nH]c2=O)CC1 | -10
CCOc1ccccc1NC(=O)CSc1nc2cccnc2n1C | 9
O=C(Nc1cccc(C(F)(F)F)c1)C1CCN(S(=O)(=O)c2cnc[nH]2)CC1 | 2
COc1ccc([C@@H]2Sc3ccccc3N(CCN(C)C)C(=O)[C@@H]2OC(C)=O)cc1 | -6
O=C(Nc1ccccc1)N(O)c1ccc(Cl)cc1 | -58
COc1ccc(CCNc2ncnc3c2oc2ccccc23)cc1OC | 72*
COc1ccc(CNC(=O)C2CCCN(S(=O)(=O)c3cnc[nH]3)C2)cc1 (centres undefined) | -5
Cc1csc(NC(=O)c2sc3nc(-c4cccs4)ccc3c2N)n1 | -50
O=C(COc1ccc(-c2ccccc2)cc1)N1CCN(C(=O)c2cccnc2)CC1 | -16
CCOC(=O)CSc1nc(-c2ccc3c(c2)OCO3)ccc1C#N | -64
O=S(=O)(NCCSc1nnnn1-c1ccccc1)c1cccs1 | -54
CCn1c(SCC(=O)c2ccc(O)c(O)c2)nnc1-c1ccccc1OC | 5
Cc1ccc(Nc2nc(CSc3nnc(-c4cccs4)o3)cs2)cc1 | -24
Cc1ccc(-n2ncc3c(N4CCCC(C)C4)ncnc32)c(C)c1 (centres undefined) | -59
COc1ccc(N=c2scc(-c3ccc(S(=O)(=O)N4CCOCC4)cc3)n2CCCO)cc1 | 64*
c1ccc(-n2ncc3c(N4CCCCC4)ncnc32)cc1 | 69*
SMILES | SF-1 inh
COc1ccc(-n2ncc3c(NCc4ccccn4)ncnc32)cc1 | -56
O=C(/C=C\Nc1cccc(F)c1)c1ccc2c(c1)OCO2 | 58*
Cn1c(SCC(=O)N2CCCCC2)nnc1-c1ccc(S(=O)(=O)N2CCOCC2)cc1 | 10
O=C(Nc1nccs1)c1ccc(COc2ccccc2Br)o1 | -60
O=C(CCCC(=O)N(CC(=O)NC1CCCCC1)CC1CCCO1)Nc1ccccn1 (centres undefined) | -1
CC(=O)c1ccc(Nc2ncnc3c2oc2ccccc23)cc1 | -89
Cc1nc2nc(-c3ccccc3)cn2nc1C | 55*
CC(=O)c1cccc(-n2nnnc2SCC(=O)N2CCCC2)c1 | 2
CCc1c(C)nc(SC)n(CC#N)c1=O | 6
Cc1nn2cc(-c3ccc(N)cc3)nc2s1 | -88
O=C(Nc1ccc(N2CCOCC2)c(Cl)c1)c1ccc(Br)o1 | -67
c1ccc(-c2nnc(-c3ccccn3)nn2)nc1 | -47
CC1(C)Cc2c(c(-c3ccco3)[nH]c(=O)c2C#N)CO1 | 1
Clc1ccc(OCc2nn3c(-c4ccccc4)nnc3s2)c(Cl)c1 | 10
O=C(OCC#CCSc1nc2ccccc2o1)c1ccco1 | -24
COc1ccc(OC)c(-c2cc(C(=O)NCc3ccco3)no2)c1 | 3
Cc1ccc(-c2cc(C(=O)N3CCCC3)no2)cc1 | 51*
CN(C)C(=O)N1CCCC(C(=O)NCc2ccccc2)C1 (centres undefined) | -2
c1ccc(-c2cn3nc(-c4ccccc4)sc3n2)cc1 | 51*
COc1ccc2cc(C(=O)NCc3ccco3)c(=O)oc2c1 | 11
CCCCOc1ccc(C(=O)O)cc1 | 12
O=C(COc1ccc(F)cc1Br)N1CCc2ccccc21 | -51
CCN(C)c1ccc(/C=N\n2nnnc2N)cc1 | -87
CN(Cc1ccccc1)C(=O)CCCn1c(=O)[nH]c2cc(Cl)ccc2c1=O | -7
c1c2c(cc3sc(N4CCOCC4)nc13)OCCO2 | 65*
SMILES | SF-1 inh
COc1ccc(N2CCN(C(c3cccs3)C(C)NC(=O)c3ccco3)CC2)cc1 (centres undefined) | -16
O=C(NCc1ccco1)c1cc(-c2cccs2)on1 | -28
COc1cc(C2N(c3ccc(Cl)c(Cl)c3)C(=O)C3CCCN32)cc(OC)c1OC (centres undefined) | 2
CC(=O)c1c(C)[nH]c(C)c1C(C)=O | 7
COc1ccc(C(=O)CSc2nc3nc(C)cc(C)n3n2)cc1OC | 4
CCOc1ccc(N2C(=O)c3cccnc3C2Nc2ccc(C)cc2)cc1 (centres undefined) | 0

Screening results (PubChem BioAssay)
